# Experimental data from PubChem BioAssay (NCI).
# “And” between values parts separate entries of the source, which are not always exact repeats. Equal values may be shown once. About 83,000 compounds went through this panel and 20% of them were active in at least one assay; those are over-represented in the sample as a whole.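 Cells were grown in 96-well plates and exposed to the test compound at a single concentration for 48 hours; results are reported as percent growth, with values below 10 considered active.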 A number with no mark means an inactive call. The source made the active and inactive calls.
# System: MDA-MB-468 breast
# Test: NCI-60 one-dose screen, 48 h (100 = growth as untreated, 0 = no growth, -100 = all killed)
# Conditions: 10 µM unless noted
row,SMILES,growth
1,O=C(N/N=C/c1ccc(N(CCCl)CCCl)cc1)c1cccc2ccccc12,56.2%
2,COC1[C@@H]2C[C@H]3C(C)(C)O[C@@](C/C=C(/C)C(=O)O)(C2=O)[C@]32Oc3c(CC=C(C)C)c4c(c(O)c3C(=O)[C@H]12)C=CC(C)(C)O4 (stereo not given in full),-65.2% (active)
3,CN1C(=O)C(=Cc2cn(Cc3ccccc3)c3ccccc23)C(=O)N(C)C1=O,-49.5% (active)
4,Cc1ccc(CNc2nc3ccc(OC/C(=C/F)CN)cc3o2)cn1,109%
5,Cc1cc(N=Nc2ccccc2C)ccc1N,64.5%
6,C=C1C(=O)O[C@H]2[C@H]1CC/C(COC(=O)C(=O)c1cn(Cc3ccccc3)c3ccccc13)=C\CC[C@@]1(C)O[C@@H]21,-60.5% (active)
7,O=C(O)c1ccccc1N(CCO)CCCl,95.1%
8,COc1ccc2c(c1)NC1=C(C(=O)OC1)C2c1cc(OC)c(OC)c(OC)c1 (stereo not given),-16.3% (active)
9,NC(Cc1ccc2c(c1)OCO2)c1ccc2c(c1)OCO2 (stereo not given),96%
10,O=C(c1ccccc1O)c1[nH]c(Cl)c(Cl)c1-n1c(C(=O)c2ccccc2O)cc(Cl)c1Cl,-13.8% (active)
11,CC1(C)[C@H](O)[C@H](F)C[C@@]2(C)Oc3ccc(C(=O)Nc4ccc5c(c4)NC(=O)C54CCN(CCCCC#N)CC4)cc3C[C@H]12,7.2% (active)
12,CN1C(=O)C(=Cc2cn(CCCCCCn3c4ccccc4c(=O)c4ccccc43)c3ccccc23)C(=O)N(C)C1=O,81%
13,CC(Cc1ccc2c(c1)OCO2)NN (stereo not given),105%
14,CC(C)CCC[C@@H](C)[C@H]1CC[C@H]2[C@@H]3CC=C4C[C@@H](OC(=O)Cc5ccc(N(CCCl)CCCl)cc5)CC[C@]4(C)[C@H]3CC[C@]12C,107%
15,CO[C@@H]([CH2][Hg][O]C(=O)c1ccccc1)[C@@H]([CH2][Hg][O]C(=O)c1ccccc1)OC,94%
16,O=S1(=O)OCCO1,98.2%
17,O=C/C=C/c1ccco1,106%
18,CNC(=O)O/N=C(\SC)C(=O)N(C)C,116%
19,COP(=S)(N1CC1)N1CC1,110%
20,COC(=O)C1OC(Oc2ccc(N(CCCl)CCCl)cc2)C(OC(C)=O)C(OC(C)=O)C1OC(C)=O (stereo not given),28.3%

row,SMILES,growth
1,O=C(O)C(O)C(O)C1[O][Sb]([c]2ccc([N+](=O)[O-])cc2)[O]C1CO (stereo not given),98.2%
2,CC(C)(C)C(=O)OCOP(=O)(NCc1ccccc1)C1CCCN(O)C1=O (stereo not given),-0.478% (active)
3,NC(Cc1ccc(O)cc1)C(=O)N/N=C/c1ccc(N(CCCl)CCCl)cc1 (stereo not given),19.7%
4,NC(=O)SCC(=O)Nc1ccc([As](=O)(O)O)cc1,87.2%
5,Cc1cc[n+](CCc2ccccc2)cc1,61.2% and 72.9%
6,[N-]=[N+]=NC(C(=O)O)c1ccccc1 (stereo not given),126%
7,O=C(CCF)c1ccc(O)cc1,108%
8,COC1=CC(=O)OC(CCc2ccc3c(c2)OCO3)C1 (stereo not given),95.9%
9,O=C1CN=C(c2ccc(Cl)cc2)c2sccc2N1,104%
10,CCCCCCCCCCCCCCCC[n+]1ccccc1,-33.2% (active) and -13.9% (active)
11,COc1cc2c(cc1OC)[C@@H]1N(CC2)C(=O)c2ccccc2[C@@]1(C)C(=O)O,103%
12,O=NN1CCCCC1,106%
13,CCCCCN(CCCCC)CC(O)c1ccc(C)c(Cl)c1 (stereo not given),99.9%
14,C[C@]12CC[C@H]3[C@@H](CC=C4c5nc(-c6ccc(Br)cc6)sc5CC[C@@]43C)[C@@H]1CC[C@@H]2O,110%
15,COC(C)(C)CCC[C@H](C)C/C=C/C(C)=C/C(=O)OC(C)C,86.7%
16,COC(=O)[C@@H](C)C[C@H](Cc1ccccc1)NC(=O)c1csc([C@@H](C[C@H](C(C)C)N(C)C(=O)[C@@H](NC(=O)[C@H]2CCCCN2C)C(C(F)(F)F)C(F)(F)F)OC(C)=O)n1,51.7%
17,CC1=C(C)C(=O)O[C@@H]([C@](C)(O)[C@]2(O)CC[C@@]3(O)[C@@H]4C[C@H]5O[C@]56CC=CC(=O)[C@]6(C)[C@H]4CC[C@]23C)C1,-26.3% (active)
18,O=C1NC(=O)C(=Cc2cn(CCCCCCn3c4ccccc4c(=O)c4ccccc43)c3ccccc23)C(=O)N1,-26% (active)
19,CC(=O)O[C@H](C[C@H](C(C)C)N(C)C(=O)[C@@H](NC(=O)[C@H]1CCCCN1C)C(C)C)c1nc(C(=O)N[C@@H](Cc2ccccc2)C[C@H](C)C(=O)O)c(C)s1,11.4%
20,CC[CH2][Sn]([Cl])([Cl])[CH2]CC.Oc1ccccc1C=NCCN=Cc1ccccc1O,-59.7% (active) and -33.9% (active)
